Among all 16,000 compounds or so, about 5,800 (36%) were called active. Not shown: some 23% with an inconclusive outcome. The list shows a part of the results. Unmarked numbers belong to inactive results. The call rests on the fitted dose curve; in most records, active means well fitted curve in the direction sought with a large enough effect; inconclusive means small, poorly fitted or top-dose-only effect, or effect the other way; inactive means no such curve, though single readings can be large or run the other way.
On the % scale 0 is the no-effect control and ±100 the full control effect.

The experiment deals with Cytochrome P450 2C19 (Homo sapiens) (UniProt P33261). Briefly: Cytochrome panel assay with activity outcomes. The conditions noted are these: recombinant CYP, pro-luciferin dealkylation, luminescence, p450-cyp2c19; series mostly up to 57.1 µM.
Sequence of Cytochrome P450 2C19 (Homo sapiens) (P33261 whole entry, looked up): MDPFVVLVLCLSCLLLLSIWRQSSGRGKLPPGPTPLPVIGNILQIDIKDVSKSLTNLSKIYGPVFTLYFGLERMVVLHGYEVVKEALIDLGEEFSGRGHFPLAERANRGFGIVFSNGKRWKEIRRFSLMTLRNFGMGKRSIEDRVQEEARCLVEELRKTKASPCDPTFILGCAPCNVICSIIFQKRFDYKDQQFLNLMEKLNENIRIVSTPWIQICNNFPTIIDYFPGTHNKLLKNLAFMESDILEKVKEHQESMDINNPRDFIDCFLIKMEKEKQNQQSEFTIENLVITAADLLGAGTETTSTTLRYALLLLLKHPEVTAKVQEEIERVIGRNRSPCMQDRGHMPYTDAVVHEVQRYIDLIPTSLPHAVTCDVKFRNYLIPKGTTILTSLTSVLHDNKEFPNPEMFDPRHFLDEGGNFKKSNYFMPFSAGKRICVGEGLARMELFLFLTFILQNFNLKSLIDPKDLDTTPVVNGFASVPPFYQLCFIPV
The AC50 is the midpoint of the concentration-response curve, whichever way the signal moves. Consider `c1ccc2nc(C3=NCCN3)cnc2c1`, for which the AC50 entry is “inactive”. With `Cc1ccc(NC(=O)CSc2nnc(-c3ccncc3)o2)cc1`, the AC50 result is “inactive”.

As for `COc1ccc(Cl)cc1N=Nc1ncc[nH]1`, the AC50 entry is “inactive”. On the same count and under the same terms, next, `Cc1ccc(N2C(=O)C(Cl)=C(NCc3ccccc3)C2=O)c(C)c1`: 3.16 µM (active); `CCOC(=O)c1[nH]c2cc(OC)c(OC)cc2c1NC(=O)c1nonc1C`: “inactive”. In the case of `N#C/C(=C\N1CCNC1=S)C(=O)c1ccc2ccccc2c1`, the activity, negative = inhibition was -10.2% [at 11.4 µM].

On to `CCOC(=O)CSc1n[nH]c(NC(=O)c2cccc(C)c2)n1`, for which the AC50 was 5.01 µM (active). Consider `Cc1ccc(C)c(OCCCC(C)(C)C(=O)O)c1`, for which the activity, negative = inhibition was -33.3% [at 25.6 µM].

As for `COc1ccccc1CNc1nc(-c2cccc(C#N)c2)nc2ccccc12`, the AC50 was 3.98 µM (active).

Turning to `CCOc1cccc(CNCCNC(=O)c2nonc2N)c1`, the AC50 is 15.8 µM (active). On the same count and under the same terms, under `NC(N)=N[C@H](CCC(=O)O)C(=O)O` stands “inactive”; under `CC(=O)Nc1ccc(OCC(O)Cn2cnc3ccccc32)cc1` (stereo not given), 22.4 µM (active). The same measure, in the same setting: under `CC(C)CCN1CC(C(=O)N2CCN(c3ccc(F)cc3)CC2)CC1=O` (stereo not given) stands “inactive”; under `CCOC(=O)c1oc2ccccc2c1NC(=O)c1ccc(S(=O)(=O)N(C)C)cc1`, “inactive”; under `Cc1ccc(S(=O)(=O)Nc2ccc(=O)n(Cc3ccc(Cl)c(Cl)c3)c2)cc1`, 0.158 µM (active). For `O=C(O)NCC1CCCCC1` (tested in a mixture with another compound), the activity, negative = inhibition is -22.4% [at 11.4 µM].

Take `CC(NC(=O)Cc1ccc(F)cc1)c1ccccc1` (stereo not given): the AC50 was 11.2 µM (active). On the same count and under the same terms, next, `O=C(Nc1ccc(Cl)cc1)OCc1cc(-c2ccccc2)on1`: 0.447 µM (active); `Cc1nc(SCC(=O)c2ccc(F)cc2)c([N+](=O)[O-])[nH]1`: 8.91 µM (active). Consider `CCC(=O)O[C@@]1(C(=O)SCF)[C@@H](C)C[C@H]2[C@@H]3C[C@@H](F)C4=CC(=O)C=C[C@@]4(C)[C@]3(F)[C@@H](O)C[C@]21C`, for which the AC50 entry was “inactive”. Regarding `C/C=C\C(=O)N(CC)c1ccccc1C`, the AC50 entry was “inactive”. Still for that read-out and setting: next, `O=C(SCc1cccc2ccccc12)c1ccc(Cl)cc1`: 1.58 µM (active). Consider `O=C1CCC(c2ccccc2)(c2ccccc2)CC1`, for which the activity, negative = inhibition is 13.2% [at 11.4 µM].

Turning to `Nc1nc(N)[n+]([O-])c(N)c1NCO`, the activity, negative = inhibition is 33.1% [at 11.4 µM].

Regarding `CCOC(=O)C1CCCN(C(=O)c2sc3nc(-c4ccc(OC)cc4)cn3c2C)C1` (stereo not given), the half-maximal activity concentration (AC50) was 7.94 µM (active). As to `CCCS(=O)(=O)N1CCCC(C(=O)N2CCN(C(=O)OCC)CC2)C1` (stereo not given), the AC50 result was “inactive”. On the same count and under the same terms, next, `C=CCN1C(=O)CN=C1Nc1ccccc1`: “inactive”; `Cn1c(=O)c2c(nc(N3CCN(c4ccccn4)CC3)n2Cc2ccccc2Cl)n(C)c1=O`: 3.16 µM (active); `O=C(c1ccc2nc3ccc(Cl)cc3c(=O)n2c1)N1CCOCC1`: “inactive”. Take `Cc1ccc(CSc2nnc(C(F)(F)F)n2Cc2ccc(F)cc2)cc1`: the AC50 was 2.82 µM (active). Still for that read-out and setting: under `COc1ccc2c(Cl)c(-c3nnco3)sc2c1` stands 7.94 µM (active).

As to `COc1ccc(COC(=O)N/N=C2/C[C@@H](O)[C@@H](O)[C@@H]3[C@@H]4C(=O)N([C@@H](C)c5ccccc5)C(=O)[C@H]4CC[C@H]23)cc1`, the activity, negative = inhibition was 1.27% [at 11.4 µM]. Take `C/C(=N/NC(=O)c1ccc(C)s1)c1cccc(NC(=O)COc2ccc(Cl)cc2C)c1`: the AC50 is 3.16 µM (active). As to `CCOC(=O)C1CCN(C(=O)C2CCN(c3nc4ccc(OC)cc4s3)CC2)CC1`, the concentration at half-maximal activity (AC50) was 11.2 µM (active).

As to `CC1CCCCN1c1cc(C#N)c(C#N)cc1[N+](=O)[O-]` (stereo not given), the concentration at half-maximal activity (AC50) is 4.47 µM (active).

For the compound `Nc1c(-c2cccs2)cnn1-c1nc(-c2ccc(Cl)cc2Cl)cs1`, the AC50 is 0.0708 µM (active). Regarding `CS/C(N)=N/N=C/c1ccc([N+](=O)[O-])cc1`, the AC50 was 14.1 µM (active). On to `CC(C)CN1CCCC2(CCN(C(=O)c3cc(C(F)(F)F)cc(C(F)(F)F)c3)CC2)C1`, for which the AC50 result was “inactive”. Same read-out and setting: next, `CC(=O)c1cc(CC=C(C)C)c(O)cc1O`: 2.82 µM (active); `COC(=O)[C@H]1C[C@@H]1[C@H](NC(=O)c1ccccc1)c1ccccc1`: 7.94 µM (active); `COCCn1c(=O)c(-c2cccs2)nc2cnc(N(C)C)nc21`: “inactive”. The same measure, in the same setting: under `CCOC(=O)c1cc(-c2ccc(Cl)cc2)nc2c1c(C)nn2CCC#N` stands 14.1 µM (active); under `O=c1c2ccccc2nc2n1C(CSCc1cccc(C(F)(F)F)c1)CS2` (stereo not given), 0.251 µM (active). On the same count and under the same terms, next, `CN(C(=O)c1c(O)c2ccccc2n(C)c1=O)c1ccccc1`: “inactive”; `CN(C)C(=O)c1ccc(-c2ccc3ncnc(NCCN4CCOCC4)c3c2)cc1`: “inactive”. With `O=C(O)c1c(-c2c3ccc(=O)cc-3oc3cc(O)ccc23)cc2ccccc2c1-c1ccccc1`, the activity, negative = inhibition was 25.6% [at 11.4 µM]. Still for that read-out and setting: under `CO[C@H]1COC(=O)C/C=C\[C@H](C)COC(=O)[C@@H](C)NC(=O)C/C=C\[C@@H]1C` stands -31.5% [at 11.4 µM].

Regarding `COc1ccc(C(=O)NC2CCN(C(=S)Nc3cccc(C)c3)CC2)cc1`, the concentration at half-maximal activity (AC50) was 8.91 µM (active). Take `Cc1ccc(-c2nnc(-c3ccc(NC(=O)c4cccs4)cc3)o2)cc1`: the AC50 was 6.31 µM (active).

On to `CC(C)C(=O)Cc1ccc2ccccc2n1`, for which the activity, negative = inhibition is 6.88% [at 11.4 µM]. The same measure, in the same setting: under `Oc1ccccc1CNCc1ccccc1O` stands -44.5% [at 11.4 µM]. As for `CCOC(=O)c1ccc2nc(C)c(CCC(C)=O)c(Cl)c2c1`, the half-maximal activity concentration (AC50) was 5.62 µM (active). On the same count and under the same terms, next, `O=C(N[C@@H](Cc1ccccc1)C(=O)CCl)OCc1ccccc1`: 5.01 µM (active); `c1csc(CNc2nc(-c3ccc4c(c3)OCO4)nc3ccccc23)c1`: 3.16 µM (active). In the case of `CCC1(c2ccccc2)C(=O)NCNC1=O`, the AC50 entry is “inactive”. Regarding `O=C(CCNc1cccc(Cl)c1)c1cccs1`, the AC50 was 3.98 µM (active). On the same count and under the same terms, under `COc1cccc(CNc2ccc3nc(-c4ccc(N)cc4)c(OC)n3n2)c1` stands “inactive”; under `O=C(OC1CCN(c2ncc(C(F)(F)F)cc2Cl)CC1)c1ccccc1`, 11.2 µM (active). In the case of `Nc1ccc(C(=O)C[C@H](N)C(=O)O)cc1O`, the activity, negative = inhibition is -13.9% [at 11.4 µM].

With `C[C@@H]1NCC[C@H](CC(=O)O)[C@H]1CC(=O)O`, the activity, negative = inhibition is 4.52% [at 11.4 µM].
